# Experiments:
# Assay in all cases: DAPPL (digital affinity profiling via proximity ligation, sequencing); 10 mM Tris-HCl pH 7.5, 50 mM NaCl, 1 mM DTT, 4% glycerol, room temperature, 30 min; GST-TFs on glutathione beads, 16-mer random dsDNA library, 0.1% formaldehyde crosslink after washing; high values mean tight binding
# Details in all cases: protein: recombinant; tags: N-terminal GST; dsDNA, one strand shown
# [1] = biological target: T1, FLI1 (Homo sapiens, UniProt Q01543 1-452)
# T1 sequence: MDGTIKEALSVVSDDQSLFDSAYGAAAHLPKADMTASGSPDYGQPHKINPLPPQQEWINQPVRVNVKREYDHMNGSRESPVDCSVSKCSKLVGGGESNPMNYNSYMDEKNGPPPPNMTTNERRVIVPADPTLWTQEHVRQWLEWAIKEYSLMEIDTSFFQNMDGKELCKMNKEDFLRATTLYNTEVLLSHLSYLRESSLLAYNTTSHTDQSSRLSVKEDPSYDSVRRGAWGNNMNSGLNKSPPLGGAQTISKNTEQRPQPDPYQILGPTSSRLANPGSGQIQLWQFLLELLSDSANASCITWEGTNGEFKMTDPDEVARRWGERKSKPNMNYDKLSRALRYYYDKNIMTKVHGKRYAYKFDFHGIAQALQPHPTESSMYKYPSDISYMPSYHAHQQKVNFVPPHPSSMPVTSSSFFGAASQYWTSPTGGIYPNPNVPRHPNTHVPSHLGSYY
# Outline: (§1)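 Human transcription factors carrying a GST fusion were produced in yeast, bound to glutathione beads, tagged with DNA barcodes and pooled together with a tag-only sample. Each pool was held with 200 nmole of a random double-stranded 16-mer DNA library in Tris/NaCl/DTT/glycerol buffer for 30 min at room temperature, then washed, crosslinked in 0.1% formaldehyde, proximity-ligated with BsaI/T4 ligase (1 h, 37 °C), PCR-amplified and sequenced on an Illumina NextSeq500. Binding signal is the read frequency of each hexamer for a given factor divided by its frequency in the tag-only sample.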
# [2] = biological target: T2, ELK1 (Homo sapiens, UniProt P19419 1-428)
# T2 sequence: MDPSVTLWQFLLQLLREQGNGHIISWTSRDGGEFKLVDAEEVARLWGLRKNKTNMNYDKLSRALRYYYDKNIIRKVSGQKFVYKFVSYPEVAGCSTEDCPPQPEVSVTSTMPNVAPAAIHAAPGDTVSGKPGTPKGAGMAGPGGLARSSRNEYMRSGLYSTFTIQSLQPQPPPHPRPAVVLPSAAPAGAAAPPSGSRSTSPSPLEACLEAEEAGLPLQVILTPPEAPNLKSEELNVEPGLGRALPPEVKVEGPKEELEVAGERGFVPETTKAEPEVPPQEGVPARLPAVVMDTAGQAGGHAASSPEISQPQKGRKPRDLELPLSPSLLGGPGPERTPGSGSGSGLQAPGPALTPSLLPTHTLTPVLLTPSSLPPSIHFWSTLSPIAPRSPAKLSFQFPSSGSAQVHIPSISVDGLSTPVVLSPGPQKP
# Outline: as §1
# [3] = biological target: T3, GABPA (Homo sapiens, UniProt Q06546 1-454)
# T3 sequence: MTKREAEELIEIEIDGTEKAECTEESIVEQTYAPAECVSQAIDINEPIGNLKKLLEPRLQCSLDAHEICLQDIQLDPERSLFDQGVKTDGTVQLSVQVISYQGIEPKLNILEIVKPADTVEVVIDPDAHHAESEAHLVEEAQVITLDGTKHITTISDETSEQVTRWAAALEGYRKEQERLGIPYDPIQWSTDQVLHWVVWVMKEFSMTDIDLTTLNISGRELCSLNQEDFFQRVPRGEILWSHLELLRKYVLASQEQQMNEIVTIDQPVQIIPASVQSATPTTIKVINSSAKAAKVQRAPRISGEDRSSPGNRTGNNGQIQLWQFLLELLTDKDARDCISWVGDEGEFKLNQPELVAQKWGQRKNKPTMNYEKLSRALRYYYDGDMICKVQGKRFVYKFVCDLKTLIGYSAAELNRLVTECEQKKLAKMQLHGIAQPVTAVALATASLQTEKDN
# Outline: as §1
# [4] = biological target: T4, ERG (Homo sapiens, UniProt P11308 1-479)
# T4 sequence: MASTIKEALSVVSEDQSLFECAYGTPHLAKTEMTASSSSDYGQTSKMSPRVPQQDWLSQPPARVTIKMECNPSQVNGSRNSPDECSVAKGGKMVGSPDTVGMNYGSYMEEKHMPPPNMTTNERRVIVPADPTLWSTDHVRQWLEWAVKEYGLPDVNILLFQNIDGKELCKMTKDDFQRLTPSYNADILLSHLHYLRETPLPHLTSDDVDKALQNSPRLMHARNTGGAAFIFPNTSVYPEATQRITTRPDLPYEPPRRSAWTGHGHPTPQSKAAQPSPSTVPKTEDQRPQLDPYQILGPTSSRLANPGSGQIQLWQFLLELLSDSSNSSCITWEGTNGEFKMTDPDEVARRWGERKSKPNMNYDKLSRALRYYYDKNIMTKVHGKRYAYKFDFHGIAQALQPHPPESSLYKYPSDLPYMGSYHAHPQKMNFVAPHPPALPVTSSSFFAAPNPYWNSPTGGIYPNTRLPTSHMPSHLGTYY
# Outline: as §1
# [5] = biological target: ELF1 (Homo sapiens, UniProt P32519 1-619)
# Outline: as §1
# [6] = biological target: T5, EHF (Homo sapiens, UniProt Q9NZC4 1-300)
# T5 sequence: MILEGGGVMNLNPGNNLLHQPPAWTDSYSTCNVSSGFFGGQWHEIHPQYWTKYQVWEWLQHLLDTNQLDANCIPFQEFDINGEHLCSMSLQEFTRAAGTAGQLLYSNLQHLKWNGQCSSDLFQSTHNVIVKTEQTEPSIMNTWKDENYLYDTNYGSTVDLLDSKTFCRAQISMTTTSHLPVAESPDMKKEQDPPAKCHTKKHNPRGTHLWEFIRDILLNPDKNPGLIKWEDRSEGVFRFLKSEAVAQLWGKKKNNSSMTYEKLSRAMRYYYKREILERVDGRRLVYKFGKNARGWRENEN
# Outline: as §1
# [7] = biological target: SPI1 (Homo sapiens, UniProt P17947 1-270)
# Outline: as §1
# [8] = biological target: SPIB (Homo sapiens, UniProt Q01892 1-262)
# Outline: as §1
# [9] = biological target: T6, ELK3 (Homo sapiens, UniProt P41970 1-407)
# T6 sequence: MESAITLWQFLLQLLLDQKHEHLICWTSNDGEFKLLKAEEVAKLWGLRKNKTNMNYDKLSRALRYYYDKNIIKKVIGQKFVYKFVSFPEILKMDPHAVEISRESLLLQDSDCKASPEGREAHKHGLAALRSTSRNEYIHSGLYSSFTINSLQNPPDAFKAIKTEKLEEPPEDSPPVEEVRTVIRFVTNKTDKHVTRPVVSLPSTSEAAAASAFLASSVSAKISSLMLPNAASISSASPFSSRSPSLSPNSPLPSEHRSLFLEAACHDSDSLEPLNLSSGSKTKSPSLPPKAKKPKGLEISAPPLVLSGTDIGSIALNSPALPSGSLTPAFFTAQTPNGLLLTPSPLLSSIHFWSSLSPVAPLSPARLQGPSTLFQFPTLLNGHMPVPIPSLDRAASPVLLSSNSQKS
# Outline: as §1
# Chain of ELF1 (P32519 whole entry): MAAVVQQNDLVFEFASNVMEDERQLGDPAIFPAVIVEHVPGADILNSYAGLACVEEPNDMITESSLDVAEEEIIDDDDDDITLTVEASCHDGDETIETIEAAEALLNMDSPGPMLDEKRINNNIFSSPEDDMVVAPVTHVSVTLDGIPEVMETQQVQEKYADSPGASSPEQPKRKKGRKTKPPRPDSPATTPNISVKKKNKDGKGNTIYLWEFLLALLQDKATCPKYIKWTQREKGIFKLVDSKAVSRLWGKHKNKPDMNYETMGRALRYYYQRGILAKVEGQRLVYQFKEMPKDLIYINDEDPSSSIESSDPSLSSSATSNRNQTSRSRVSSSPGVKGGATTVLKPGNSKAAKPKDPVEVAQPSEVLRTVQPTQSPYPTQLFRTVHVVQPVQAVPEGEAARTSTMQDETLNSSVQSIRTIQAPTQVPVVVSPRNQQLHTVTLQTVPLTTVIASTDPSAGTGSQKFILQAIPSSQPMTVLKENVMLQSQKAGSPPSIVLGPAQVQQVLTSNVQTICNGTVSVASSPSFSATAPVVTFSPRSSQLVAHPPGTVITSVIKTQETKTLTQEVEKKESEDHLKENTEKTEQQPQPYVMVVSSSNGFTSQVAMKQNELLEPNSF
# Chain of SPIB (Q01892 whole entry): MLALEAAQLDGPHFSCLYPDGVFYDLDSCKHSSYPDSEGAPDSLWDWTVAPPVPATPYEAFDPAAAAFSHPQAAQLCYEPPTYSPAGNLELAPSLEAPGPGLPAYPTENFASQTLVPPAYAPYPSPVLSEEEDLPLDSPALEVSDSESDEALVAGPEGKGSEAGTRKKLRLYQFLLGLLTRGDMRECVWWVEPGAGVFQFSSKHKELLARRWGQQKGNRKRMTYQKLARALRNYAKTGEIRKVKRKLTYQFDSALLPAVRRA
Sequence,binding signal [1],binding signal [2],binding signal [3],binding signal [4],binding signal [5],binding signal [6],binding signal [7],binding signal [8],binding signal [9]
GGTCTC,"2.92 fold enrichment (6-mer frequency, TF over GST control)","2.66 fold enrichment (6-mer frequency, TF over GST control)","2.5 fold enrichment (6-mer frequency, TF over GST control)","2.46 fold enrichment (6-mer frequency, TF over GST control)","2.74 fold enrichment (6-mer frequency, TF over GST control)","2.55 fold enrichment (6-mer frequency, TF over GST control)","2.89 fold enrichment (6-mer frequency, TF over GST control)","2.59 fold enrichment (6-mer frequency, TF over GST control)","2.2 fold enrichment (6-mer frequency, TF over GST control)"
TAGTGG,"1.18 fold enrichment (6-mer frequency, TF over GST control)","1.19 fold enrichment (6-mer frequency, TF over GST control)","1.25 fold enrichment (6-mer frequency, TF over GST control)","1.07 fold enrichment (6-mer frequency, TF over GST control)","1.28 fold enrichment (6-mer frequency, TF over GST control)","1.32 fold enrichment (6-mer frequency, TF over GST control)","1.19 fold enrichment (6-mer frequency, TF over GST control)","1.34 fold enrichment (6-mer frequency, TF over GST control)","1.4 fold enrichment (6-mer frequency, TF over GST control)"
TTACAA,"1.15 fold enrichment (6-mer frequency, TF over GST control)","1.17 fold enrichment (6-mer frequency, TF over GST control)","1.16 fold enrichment (6-mer frequency, TF over GST control)","1.16 fold enrichment (6-mer frequency, TF over GST control)","1.15 fold enrichment (6-mer frequency, TF over GST control)","1.17 fold enrichment (6-mer frequency, TF over GST control)","1.15 fold enrichment (6-mer frequency, TF over GST control)","1.07 fold enrichment (6-mer frequency, TF over GST control)","1.13 fold enrichment (6-mer frequency, TF over GST control)"
TCCTTG,"1.25 fold enrichment (6-mer frequency, TF over GST control)","1.31 fold enrichment (6-mer frequency, TF over GST control)","1.25 fold enrichment (6-mer frequency, TF over GST control)","1.35 fold enrichment (6-mer frequency, TF over GST control)","1.25 fold enrichment (6-mer frequency, TF over GST control)","1.32 fold enrichment (6-mer frequency, TF over GST control)","1.31 fold enrichment (6-mer frequency, TF over GST control)","1.41 fold enrichment (6-mer frequency, TF over GST control)","1.29 fold enrichment (6-mer frequency, TF over GST control)"
TCCTGC,"1.61 fold enrichment (6-mer frequency, TF over GST control)","1.8 fold enrichment (6-mer frequency, TF over GST control)","1.49 fold enrichment (6-mer frequency, TF over GST control)","1.68 fold enrichment (6-mer frequency, TF over GST control)","1.66 fold enrichment (6-mer frequency, TF over GST control)","1.53 fold enrichment (6-mer frequency, TF over GST control)","1.67 fold enrichment (6-mer frequency, TF over GST control)","1.81 fold enrichment (6-mer frequency, TF over GST control)","1.46 fold enrichment (6-mer frequency, TF over GST control)"
GTTTTT,"1.31 fold enrichment (6-mer frequency, TF over GST control)","1.19 fold enrichment (6-mer frequency, TF over GST control)","1.4 fold enrichment (6-mer frequency, TF over GST control)","1.17 fold enrichment (6-mer frequency, TF over GST control)","1.34 fold enrichment (6-mer frequency, TF over GST control)","1.38 fold enrichment (6-mer frequency, TF over GST control)","1.42 fold enrichment (6-mer frequency, TF over GST control)","1.36 fold enrichment (6-mer frequency, TF over GST control)","1.51 fold enrichment (6-mer frequency, TF over GST control)"
ATTGTT,"1.49 fold enrichment (6-mer frequency, TF over GST control)","1.42 fold enrichment (6-mer frequency, TF over GST control)","1.55 fold enrichment (6-mer frequency, TF over GST control)","1.48 fold enrichment (6-mer frequency, TF over GST control)","1.38 fold enrichment (6-mer frequency, TF over GST control)","1.53 fold enrichment (6-mer frequency, TF over GST control)","1.45 fold enrichment (6-mer frequency, TF over GST control)","1.57 fold enrichment (6-mer frequency, TF over GST control)","1.55 fold enrichment (6-mer frequency, TF over GST control)"
